Experiment [1] addresses Tyrosine-protein kinase SYK (Homo sapiens) (UniProt P43405). Conditions: at 10 µM.
The target in experiment [2] is T1, Mitogen-activated protein kinase kinase kinase 7 (Homo sapiens) (UniProt O43318).
T1 sequence (whole entry): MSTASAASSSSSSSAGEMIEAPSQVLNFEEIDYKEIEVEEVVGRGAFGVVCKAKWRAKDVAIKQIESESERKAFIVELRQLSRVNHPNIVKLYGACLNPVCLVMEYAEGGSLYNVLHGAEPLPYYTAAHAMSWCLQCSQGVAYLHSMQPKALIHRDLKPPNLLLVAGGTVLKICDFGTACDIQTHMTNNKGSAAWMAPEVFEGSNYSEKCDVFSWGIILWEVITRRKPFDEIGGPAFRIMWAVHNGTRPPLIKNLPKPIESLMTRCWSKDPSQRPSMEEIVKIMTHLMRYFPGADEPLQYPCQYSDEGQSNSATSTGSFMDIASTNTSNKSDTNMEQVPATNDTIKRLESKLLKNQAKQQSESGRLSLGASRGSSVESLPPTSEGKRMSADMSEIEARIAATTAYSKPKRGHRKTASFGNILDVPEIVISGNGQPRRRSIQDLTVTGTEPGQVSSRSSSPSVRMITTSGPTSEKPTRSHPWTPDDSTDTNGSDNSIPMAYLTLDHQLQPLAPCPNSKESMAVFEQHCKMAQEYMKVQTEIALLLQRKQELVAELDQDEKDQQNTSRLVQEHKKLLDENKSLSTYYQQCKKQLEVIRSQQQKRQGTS
Conditions: at 10 µM.

Experiment [3] has as its target T2, Serine/threonine-protein kinase TAO1 (Homo sapiens) (UniProt Q7L7X3).
T2 sequence (whole entry): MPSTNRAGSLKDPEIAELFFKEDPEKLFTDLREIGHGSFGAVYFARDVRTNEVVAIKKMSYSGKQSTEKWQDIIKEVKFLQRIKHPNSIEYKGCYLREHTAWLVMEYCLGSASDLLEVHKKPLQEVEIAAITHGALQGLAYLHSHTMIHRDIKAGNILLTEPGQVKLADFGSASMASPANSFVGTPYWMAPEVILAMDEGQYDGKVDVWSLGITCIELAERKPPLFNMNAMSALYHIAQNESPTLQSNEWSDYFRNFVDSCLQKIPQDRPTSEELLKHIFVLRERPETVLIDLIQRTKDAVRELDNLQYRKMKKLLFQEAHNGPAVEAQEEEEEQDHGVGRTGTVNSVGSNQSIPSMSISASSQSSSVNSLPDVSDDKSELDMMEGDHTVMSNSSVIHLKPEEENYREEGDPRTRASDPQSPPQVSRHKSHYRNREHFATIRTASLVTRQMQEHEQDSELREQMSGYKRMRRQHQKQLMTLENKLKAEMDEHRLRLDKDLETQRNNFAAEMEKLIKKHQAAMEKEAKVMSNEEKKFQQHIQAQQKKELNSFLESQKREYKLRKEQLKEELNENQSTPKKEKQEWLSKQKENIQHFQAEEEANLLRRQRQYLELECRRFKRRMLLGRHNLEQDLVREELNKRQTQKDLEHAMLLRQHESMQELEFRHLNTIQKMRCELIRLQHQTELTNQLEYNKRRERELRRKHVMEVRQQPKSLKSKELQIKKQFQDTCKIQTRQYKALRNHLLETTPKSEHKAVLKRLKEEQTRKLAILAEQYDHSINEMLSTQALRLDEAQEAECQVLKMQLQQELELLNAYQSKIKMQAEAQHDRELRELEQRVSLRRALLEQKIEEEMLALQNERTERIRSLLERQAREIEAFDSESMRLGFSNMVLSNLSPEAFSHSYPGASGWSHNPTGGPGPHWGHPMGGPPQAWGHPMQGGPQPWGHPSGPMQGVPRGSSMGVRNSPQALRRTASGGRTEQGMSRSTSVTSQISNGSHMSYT
As to conditions: at 1 µM.

Experiment [4] has as its target T2, Serine/threonine-protein kinase TAO1 (Homo sapiens). As to conditions: at 10 µM.
Experiment [5] addresses T3, Serine/threonine-protein kinase TAO2 (Homo sapiens) (UniProt Q9UL54).
T3 sequence (whole entry): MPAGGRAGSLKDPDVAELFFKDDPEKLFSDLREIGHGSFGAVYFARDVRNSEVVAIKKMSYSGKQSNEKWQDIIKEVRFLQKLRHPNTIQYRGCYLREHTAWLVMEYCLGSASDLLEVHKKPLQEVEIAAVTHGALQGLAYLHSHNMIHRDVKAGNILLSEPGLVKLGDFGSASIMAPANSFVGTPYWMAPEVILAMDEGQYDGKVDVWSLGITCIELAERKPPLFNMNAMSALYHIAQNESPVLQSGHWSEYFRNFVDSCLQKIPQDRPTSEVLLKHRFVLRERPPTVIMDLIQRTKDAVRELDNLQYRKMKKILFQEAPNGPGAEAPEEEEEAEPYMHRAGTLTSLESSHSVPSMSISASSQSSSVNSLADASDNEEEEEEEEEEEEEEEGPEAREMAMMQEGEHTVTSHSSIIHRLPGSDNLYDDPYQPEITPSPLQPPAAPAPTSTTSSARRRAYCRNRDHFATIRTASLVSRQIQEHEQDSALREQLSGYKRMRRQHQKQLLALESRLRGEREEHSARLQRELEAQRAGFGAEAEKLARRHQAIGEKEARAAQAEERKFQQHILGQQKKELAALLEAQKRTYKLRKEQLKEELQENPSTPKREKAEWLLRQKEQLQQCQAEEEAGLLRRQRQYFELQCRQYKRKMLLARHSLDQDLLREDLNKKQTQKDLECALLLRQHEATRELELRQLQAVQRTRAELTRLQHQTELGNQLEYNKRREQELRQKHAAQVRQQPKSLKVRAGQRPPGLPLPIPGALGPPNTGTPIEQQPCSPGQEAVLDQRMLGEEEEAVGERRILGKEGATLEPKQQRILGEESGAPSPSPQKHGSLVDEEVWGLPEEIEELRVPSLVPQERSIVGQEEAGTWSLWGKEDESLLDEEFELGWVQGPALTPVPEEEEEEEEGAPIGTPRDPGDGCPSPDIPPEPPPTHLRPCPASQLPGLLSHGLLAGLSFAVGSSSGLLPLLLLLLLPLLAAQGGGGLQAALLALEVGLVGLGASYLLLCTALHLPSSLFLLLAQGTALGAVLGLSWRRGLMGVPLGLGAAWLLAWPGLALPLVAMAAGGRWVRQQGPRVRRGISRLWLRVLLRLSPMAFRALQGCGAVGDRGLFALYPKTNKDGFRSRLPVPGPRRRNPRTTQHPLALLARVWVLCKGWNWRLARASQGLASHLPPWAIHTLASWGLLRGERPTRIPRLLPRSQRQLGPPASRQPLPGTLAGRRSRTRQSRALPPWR
Conditions: at 1 µM.

In experiment [6] the target is T3, Serine/threonine-protein kinase TAO2 (Homo sapiens). Conditions: at 10 µM.
Experiment [7] addresses T4, Serine/threonine-protein kinase TAO3 (Homo sapiens) (UniProt Q9H2K8).
T4 sequence (whole entry): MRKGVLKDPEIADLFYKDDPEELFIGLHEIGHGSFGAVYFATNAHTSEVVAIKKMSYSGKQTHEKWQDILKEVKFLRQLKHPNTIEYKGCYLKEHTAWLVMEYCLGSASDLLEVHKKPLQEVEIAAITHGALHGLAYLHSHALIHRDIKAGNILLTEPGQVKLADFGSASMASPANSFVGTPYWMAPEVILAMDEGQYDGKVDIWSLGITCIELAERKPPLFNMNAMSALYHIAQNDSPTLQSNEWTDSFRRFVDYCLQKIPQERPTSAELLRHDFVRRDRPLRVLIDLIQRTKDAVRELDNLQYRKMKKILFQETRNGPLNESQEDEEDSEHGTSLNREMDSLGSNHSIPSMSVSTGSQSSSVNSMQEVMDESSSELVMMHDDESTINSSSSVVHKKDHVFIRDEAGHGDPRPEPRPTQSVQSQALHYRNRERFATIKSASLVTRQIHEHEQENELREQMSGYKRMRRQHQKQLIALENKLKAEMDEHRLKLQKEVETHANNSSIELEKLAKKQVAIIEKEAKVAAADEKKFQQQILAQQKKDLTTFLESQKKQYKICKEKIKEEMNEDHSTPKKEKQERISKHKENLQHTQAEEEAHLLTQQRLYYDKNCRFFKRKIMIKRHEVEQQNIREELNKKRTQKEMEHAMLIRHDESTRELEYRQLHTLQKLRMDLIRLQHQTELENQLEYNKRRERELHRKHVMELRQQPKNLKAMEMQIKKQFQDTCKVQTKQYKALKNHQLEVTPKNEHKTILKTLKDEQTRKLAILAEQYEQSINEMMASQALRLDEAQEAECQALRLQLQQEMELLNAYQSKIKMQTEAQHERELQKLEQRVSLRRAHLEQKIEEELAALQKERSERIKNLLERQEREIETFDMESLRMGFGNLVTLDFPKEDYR
As to conditions: at 1 µM.

This note sets out measurements from ChEMBL document CHEMBL2218924, “A broad activity screen in support of a chemogenomic map for kinase signalling research and drug discovery” (Biochem J, 2013).

Each structure is given as a SMILES string.

`c1ccc(-c2cnc(Nc3ccc(OCCN4CCCC4)cc3)s2)cc1`: the residual activity in experiment [1] worked out at 72%; in experiment [2], 74%; in experiment [3], 82%; in experiment [4], 28%; in experiment [5], 81%; in experiment [6], 21%. Besides, the residual activity in experiment [7] was 82%.
